Bioassay records: PubChem BioAssay, National Center for Advancing Translational Sciences (NCATS)
SW480 rerep = DNA re-replication induction in SW480 cells. 340,000 tested, 1.8% active. AID 624297. Potency, µM (series often up to 46.1 µM), without a hit: at the highest dose re-replication activation, most hits filed as activators. SW480 DNA re-replication, Hoechst DNA content imaging, 48 h; note: % of control where 0% means no effect; nearly all actives have a fitted effect of over 55% in size
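Quantitative HTS format with DMSO vehicle controls; 48 hr drug incubation at 37 C, then 40 min Hoechst staining and scanning imager measurement at 405 nm excitation.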
KB-3-1 tox = KB-3-1 parental cell cytotoxicity; Potency, µM (series often up to 46.1 µM), usual class: cytotoxic; KB-3-1 viability, CellTiter-Glo ATP luminescence, 72 h; 400,000 tested, 1.4% active; note: % is set by controls: 0 for no effect and ±100 for the full control effect; nearly all actives have a fitted effect of over 60% in size
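Cytotoxicity measured as CellTiter-Glo luminescence after 72 h at 37 C. Compound titrations were pinned onto drug-naive KB-3-1 parental adenocarcinoma cells grown in DMEM with 10% FBS, and normalized data fitted to concentration-response curves.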
MCF10A rerep = inducers of DNA re-replication in MCF 10A breast cells; Potency, µM (top dose mostly 46.1 µM), for inactives: top-dose activity, positive = re-replication, usual class: activators; MCF 10A DNA re-replication, Hoechst nuclear intensity, 48 h; 350,000 tested, 2.9% active; note: % of control where 0% means no effect; nearly all actives have a fitted effect of over 50% in size
KB-V1 cytotox = KB-V1 MDR subline cytotoxicity. 400,000 tested, 3.4% active. AID 1347076. Potency, µM (doses to about 46.1 µM), most hits filed as cytotoxic. KB-V1 MDR cells viability, CellTiter-Glo, 72 h; note: % is set by controls: 0 for no effect and ±100 for the full control effect; nearly all actives have a fitted effect of over 60% in size
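Following 72 h at 37 degrees C with compound, KB-V1 cell viability was read by CellTiter-Glo luminescence, medium being phenol-red-free DMEM plus 10% FBS; concentration-response parameters came from normalized, curve-fitted qHTS data.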
HT1080 IDH1KD tx = toxicity to HT-1080 IDH1 knockdown cells (counter line) | 360,000 tested, 2% active | AID 686971 | Potency, µM (doses to about 46.1 µM), for the others: at the highest dose activity, negative = toxicity, usual class: cytotoxic | HT-1080 IDH1 knockdown viability, ATP luminescence, 48 h;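 note: 0% = DMSO wells and -100% = cell-free medium wells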
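In this qHTS, HT-1080 cells depleted of IDH1 are exposed for 48 h at 37 °C to compound titrations. Toxicity is scored from CellTiter-Glo luminescence, with DMSO as full viability and medium alone as none.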
HT1080NT lethal = kills 2HG-producing HT-1080-NT fibrosarcoma cells. HT-1080-NT fibrosarcoma viability, CellTiter-Glo ATP luminescence, 48 h. Potency, µM (series often up to 46.1 µM), inactives show top-dose activity, negative = less viability, hits mostly cytotoxic. 360,000 tested, 1.6% active;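 note: NT is the 2HG producing partner of a matched IDH1 knockdown line; 0% = DMSO-treated cells and -100% = media-only wells without cells; nearly all actives have a fitted effect of over 55% in size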
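Toxicity toward the 2HG-producing NT line was scored as %Activity, normalised to DMSO and no-cell wells, from CellTiter-Glo luminescence after 48 hours' treatment.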
Active calls of the source: *. Only some compounds are listed: those with a hit (about 8% of all), similar ones and a draw of the others. Calls come from the whole dose curve; as a rule, active = well fitted curve in the direction sought with a large enough effect; inconclusive = small, poorly fitted or top-dose-only effect, or another doubt; inactive = no such curve, though single readings can be large; an effect the other way counts as inactive or inconclusive. Potency is the fitted concentration of half-maximal effect.

What do the screens show for `CN(C)c1cc[n+](CC(=O)c2ccc(Br)cc2)cc1`?
SW480 rerep: 9.3%; KB-3-1 tox: inactive; MCF10A rerep: 14.6%; KB-V1 cytotox: inactive; HT1080 IDH1KD tx: -1.1%; HT1080NT lethal: -12.7%

What do the screens show for `CN1CCN(CCCNc2nc3ccccc3c3nc(-c4ccccc4)nn23)CC1`?
SW480 rerep: inconclusive; KB-3-1 tox: inactive; MCF10A rerep: inconclusive; KB-V1 cytotox: inactive; HT1080 IDH1KD tx: 24.5%; HT1080NT lethal: 11.0%

How did CC(C)N(C(=O)Nc1ccc2nsnc2c1)C(C)C do in these assays?
SW480 rerep: inconclusive; KB-3-1 tox: inconclusive; MCF10A rerep: 16.4µM*; KB-V1 cytotox: inconclusive; HT1080 IDH1KD tx: inconclusive; HT1080NT lethal: 18.4µM*

How did Cc1ccc(-n2c(=O)c3sc4ccccc4c3n(CC(=O)NC3CCCC3)c2=O)cc1C do in these assays?
KB-3-1 tox: inactive; KB-V1 cytotox: inactive

How did CC(C)C[C@H](NC(=O)c1nc[nH]c1C(=O)NCCCCCNC(=O)OC(C)(C)C)C(=O)OCc1ccccc1 do in these assays?
SW480 rerep: -0.5%; KB-3-1 tox: inactive; MCF10A rerep: inconclusive; KB-V1 cytotox: inconclusive; HT1080 IDH1KD tx: -0.6%; HT1080NT lethal: -9.9%

Results for O=C1c2cccc3cccc(c23)C(=O)N1c1ccccc1Cl ?
SW480 rerep: -3.4%; KB-3-1 tox: inactive; MCF10A rerep: 18.0%; KB-V1 cytotox: inactive; HT1080 IDH1KD tx: -3.3%; HT1080NT lethal: 3.5%

How did CC1(C)Cc2c(sc(NC(=O)COc3ccc(Cl)cc3)c2C(N)=O)C(C)(C)N1 do in these assays?
SW480 rerep: -4.3%; KB-3-1 tox: inactive; MCF10A rerep: 7.5%; KB-V1 cytotox: inactive; HT1080 IDH1KD tx: 7.3%; HT1080NT lethal: 2.5%

What do the screens show for `Cc1cc(Cl)ccc1NC(=S)N1CCN(Cc2ccccc2)CC1`?
SW480 rerep: -41.9%; KB-3-1 tox: inactive; MCF10A rerep: 11.8%; KB-V1 cytotox: 23.1µM*; HT1080 IDH1KD tx: 18.4%; HT1080NT lethal: 8.0%

How did CCCCNc1c(-c2cccc(-c3cc(C(C)=O)cs3)c2)nc2ccc(C)cn12 do in these assays?
SW480 rerep: inconclusive; KB-3-1 tox: inconclusive; MCF10A rerep: inconclusive; KB-V1 cytotox: 20.6µM*; HT1080 IDH1KD tx: inconclusive; HT1080NT lethal: 20.6µM*

Results for CN(C)CCNc1ncnc2c1cnn2-c1cccc(Cl)c1 ?
KB-3-1 tox: inactive; KB-V1 cytotox: inactive

Results for COc1ccccc1-c1nnc(SCC(=O)N2CCOCC2)n1-c1ccccc1 ?
SW480 rerep: 0.6%; KB-3-1 tox: inactive; MCF10A rerep: 0.2%; KB-V1 cytotox: inactive; HT1080 IDH1KD tx: 0.3%; HT1080NT lethal: -1.2%

How did O=C(CN1C(=O)S/C(=C/c2cc(Br)cs2)C1=O)N1CCOCC1 do in these assays?
SW480 rerep: -4.1%; KB-3-1 tox: inactive; MCF10A rerep: -0.8%; KB-V1 cytotox: inactive; HT1080 IDH1KD tx: 16.7%; HT1080NT lethal: 0.1%

What do the screens show for `CCOC(=O)[C@H](CCc1ccccc1)N[C@@H](C)C(=O)N1Cc2ccccc2C[C@H]1C(=O)O`?
SW480 rerep: -0.4%; KB-3-1 tox: inactive; MCF10A rerep: 0.116µM*; KB-V1 cytotox: inactive; HT1080 IDH1KD tx: 4.9%; HT1080NT lethal: 18.3%

Results for CCc1cc(C(=O)Nc2cc(S(=O)(=O)N(CC)CC)ccc2N2CCN(C)CC2)sc1C ?
SW480 rerep: 1.5%; KB-3-1 tox: inactive; MCF10A rerep: -6.7%; KB-V1 cytotox: inactive; HT1080 IDH1KD tx: -7.1%; HT1080NT lethal: -9.1%

How did C=CCNC(=O)CSc1nc2sc3c(c2c(=O)n1CCCOC)CCC3 do in these assays?
SW480 rerep: -2.9%; KB-3-1 tox: inactive; MCF10A rerep: 6.51µM*; KB-V1 cytotox: inactive; HT1080 IDH1KD tx: -6.5%; HT1080NT lethal: -8.2%

What do the screens show for `CC1(C)N=C(N)N=C(N)N1c1ccc(OCC(=O)Nc2ccccc2)c(Cl)c1`?
KB-3-1 tox: inconclusive; KB-V1 cytotox: inconclusive; HT1080 IDH1KD tx: 0.366µM*; HT1080NT lethal: 0.731µM*

What do the screens show for `Cn1cc(CN2CCN(c3ccc(Cl)cn3)CC2)c(-c2ccccc2F)n1`?
SW480 rerep: -4.1%; KB-3-1 tox: inactive; MCF10A rerep: 8.9%; KB-V1 cytotox: inactive; HT1080 IDH1KD tx: 4.0%; HT1080NT lethal: 3.5%

Results for C[C@H](NC(=O)Cc1cccc2ccccc12)C(=O)N1CCOCC1 ?
SW480 rerep: -2.0%; KB-3-1 tox: inactive; MCF10A rerep: 7.5%; KB-V1 cytotox: inactive; HT1080 IDH1KD tx: 1.1%; HT1080NT lethal: 0.0%

What do the screens show for `O=C(COC(=O)c1cccc(Br)c1)NC(=O)NC1CCCC1`?
SW480 rerep: -43.0%; KB-3-1 tox: inactive; MCF10A rerep: 0.461µM*; KB-V1 cytotox: inactive; HT1080 IDH1KD tx: inconclusive; HT1080NT lethal: inconclusive

How did CCOC(=O)c1cc(C(=O)NN)c(C)nc1C do in these assays?
SW480 rerep: inconclusive; KB-3-1 tox: inactive; MCF10A rerep: 6.7%; KB-V1 cytotox: inactive; HT1080 IDH1KD tx: 16.7%; HT1080NT lethal: 3.2%

Results for CNC(=O)c1cc(C(=O)c2c(Cl)cccc2Cl)c[nH]1 ?
SW480 rerep: -100.7%; KB-3-1 tox: inactive; MCF10A rerep: 4.2%; KB-V1 cytotox: inactive; HT1080 IDH1KD tx: 4.7%; HT1080NT lethal: 4.7%

What do the screens show for `COc1ccc(CCn2c(Br)nc3c2c(=O)[nH]c(=O)n3C)cc1`?
SW480 rerep: inconclusive; KB-3-1 tox: 5.17µM*; MCF10A rerep: 15.9%; KB-V1 cytotox: 4.11µM*; HT1080 IDH1KD tx: 10µM*; HT1080NT lethal: inconclusive

Results for Cc1ccccc1CS(=O)(=O)c1nnc([C@H](Cc2ccccc2)NC(=O)OC(C)(C)C)o1 ?
SW480 rerep: inconclusive; KB-3-1 tox: inactive; MCF10A rerep: inconclusive; KB-V1 cytotox: inconclusive; HT1080 IDH1KD tx: 1.78µM*; HT1080NT lethal: 5.01µM*

What do the screens show for `C=CCn1c(CCNC(=O)c2ccc(Cl)c(Cl)c2)nnc1SCCOc1ccc(OC)cc1`?
SW480 rerep: 9.5%; KB-3-1 tox: inactive; MCF10A rerep: 20.6µM*; KB-V1 cytotox: 5.17µM*; HT1080 IDH1KD tx: inconclusive; HT1080NT lethal: inconclusive

What do the screens show for `O=c1[nH]c2cc3c(cc2cc1CN(Cc1nnnn1C1CCCC1)C1CCCC1)OCCO3`?
SW480 rerep: -3.3%; KB-3-1 tox: 23.1µM*; MCF10A rerep: -6.2%; KB-V1 cytotox: inactive; HT1080 IDH1KD tx: -25.8%; HT1080NT lethal: 1.1%
